Laboratory results reported in the supplement of paper PMC11732987, “Enantioselective OTUD7B fragment discovery through chemoproteomics screening and high-throughput optimisation” (Communications Chemistry, 2025).

How the values were obtained:
Assay in all cases: log2 ratio of Biotin-Ahx-Ub-VS probe labelling (fragment/DMSO); higher = less target engagement (more negative = stronger competition), active = hit call of the paper (q ≤ 0.05, log2 ratio ≤ -1)
Conditions in all cases: compound concentration: 200 uM; treatment time: 3 h
USP19 = biological target: T1, USP19 (UniProt O94966)
T1 sequence (whole entry): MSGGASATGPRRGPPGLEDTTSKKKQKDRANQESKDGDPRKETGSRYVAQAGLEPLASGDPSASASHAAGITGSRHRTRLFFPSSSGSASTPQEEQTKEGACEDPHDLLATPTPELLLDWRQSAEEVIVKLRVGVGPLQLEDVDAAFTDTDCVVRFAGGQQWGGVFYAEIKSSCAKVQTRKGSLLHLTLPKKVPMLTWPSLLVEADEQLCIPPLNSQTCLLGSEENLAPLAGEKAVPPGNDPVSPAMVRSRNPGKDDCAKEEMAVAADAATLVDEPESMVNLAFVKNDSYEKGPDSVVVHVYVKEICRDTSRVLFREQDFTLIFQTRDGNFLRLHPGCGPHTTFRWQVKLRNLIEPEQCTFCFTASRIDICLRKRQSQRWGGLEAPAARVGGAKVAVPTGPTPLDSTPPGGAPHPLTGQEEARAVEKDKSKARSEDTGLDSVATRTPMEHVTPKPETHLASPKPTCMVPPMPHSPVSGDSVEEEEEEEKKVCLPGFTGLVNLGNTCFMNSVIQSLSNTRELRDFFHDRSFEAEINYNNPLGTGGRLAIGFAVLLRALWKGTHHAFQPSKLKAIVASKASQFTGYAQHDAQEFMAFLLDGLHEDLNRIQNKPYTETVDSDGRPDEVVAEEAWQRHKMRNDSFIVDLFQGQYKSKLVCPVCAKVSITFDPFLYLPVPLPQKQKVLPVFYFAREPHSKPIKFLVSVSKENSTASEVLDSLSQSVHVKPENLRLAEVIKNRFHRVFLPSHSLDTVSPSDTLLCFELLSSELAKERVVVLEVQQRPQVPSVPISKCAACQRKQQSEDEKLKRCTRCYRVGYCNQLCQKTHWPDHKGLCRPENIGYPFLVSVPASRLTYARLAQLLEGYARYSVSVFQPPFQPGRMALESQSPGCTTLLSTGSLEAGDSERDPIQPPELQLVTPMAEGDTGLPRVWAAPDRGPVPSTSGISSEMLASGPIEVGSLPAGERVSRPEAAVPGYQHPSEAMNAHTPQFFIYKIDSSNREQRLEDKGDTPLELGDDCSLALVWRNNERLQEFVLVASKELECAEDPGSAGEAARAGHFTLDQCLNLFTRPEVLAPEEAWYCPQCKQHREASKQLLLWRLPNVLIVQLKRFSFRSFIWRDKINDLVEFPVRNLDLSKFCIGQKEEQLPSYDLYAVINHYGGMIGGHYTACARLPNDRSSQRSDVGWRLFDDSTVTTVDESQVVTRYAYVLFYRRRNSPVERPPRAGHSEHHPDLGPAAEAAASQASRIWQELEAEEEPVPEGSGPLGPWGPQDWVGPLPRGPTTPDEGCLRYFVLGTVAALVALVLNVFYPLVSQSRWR
Summary of the method: (§1)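 In triplicate, 495 µg of HEK293T lysate per sample was incubated with fragment at 200 µM or vehicle for 3 h. Biotin-Ahx-Ub-VS was then added to 0.5 µM final for 1 h, and labelled DUBs were captured with NeutrAvidin, digested with LysC and trypsin, and measured by diaPASEF LC-MS/MS. Data are average log2 fragment/vehicle ratios by unpaired t-test from global-median-normalised Spectronaut label-free quantities, restricted to proteins with ≥2 unique peptides.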

USP22 = biological target: T2, USP22 (UniProt Q9UPT9)
T2 sequence (whole entry): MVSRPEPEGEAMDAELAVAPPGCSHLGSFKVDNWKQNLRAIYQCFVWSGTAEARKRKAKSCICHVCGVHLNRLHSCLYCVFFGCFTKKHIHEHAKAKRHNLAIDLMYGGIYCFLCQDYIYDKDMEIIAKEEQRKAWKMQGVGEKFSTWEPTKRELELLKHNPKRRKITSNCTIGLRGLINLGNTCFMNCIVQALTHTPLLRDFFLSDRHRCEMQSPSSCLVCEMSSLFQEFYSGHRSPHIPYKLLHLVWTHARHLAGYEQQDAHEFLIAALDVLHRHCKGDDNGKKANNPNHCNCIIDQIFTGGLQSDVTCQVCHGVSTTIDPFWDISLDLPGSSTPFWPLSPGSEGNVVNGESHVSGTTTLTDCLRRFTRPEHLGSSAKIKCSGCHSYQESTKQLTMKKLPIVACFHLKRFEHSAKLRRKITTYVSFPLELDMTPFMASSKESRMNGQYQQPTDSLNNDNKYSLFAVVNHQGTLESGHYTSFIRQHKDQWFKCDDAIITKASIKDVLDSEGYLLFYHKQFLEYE
Summary of the method: as §1

USP24 = USP24 (UniProt Q9UPU5)
USP24, sequence (Q9UPU5 whole entry): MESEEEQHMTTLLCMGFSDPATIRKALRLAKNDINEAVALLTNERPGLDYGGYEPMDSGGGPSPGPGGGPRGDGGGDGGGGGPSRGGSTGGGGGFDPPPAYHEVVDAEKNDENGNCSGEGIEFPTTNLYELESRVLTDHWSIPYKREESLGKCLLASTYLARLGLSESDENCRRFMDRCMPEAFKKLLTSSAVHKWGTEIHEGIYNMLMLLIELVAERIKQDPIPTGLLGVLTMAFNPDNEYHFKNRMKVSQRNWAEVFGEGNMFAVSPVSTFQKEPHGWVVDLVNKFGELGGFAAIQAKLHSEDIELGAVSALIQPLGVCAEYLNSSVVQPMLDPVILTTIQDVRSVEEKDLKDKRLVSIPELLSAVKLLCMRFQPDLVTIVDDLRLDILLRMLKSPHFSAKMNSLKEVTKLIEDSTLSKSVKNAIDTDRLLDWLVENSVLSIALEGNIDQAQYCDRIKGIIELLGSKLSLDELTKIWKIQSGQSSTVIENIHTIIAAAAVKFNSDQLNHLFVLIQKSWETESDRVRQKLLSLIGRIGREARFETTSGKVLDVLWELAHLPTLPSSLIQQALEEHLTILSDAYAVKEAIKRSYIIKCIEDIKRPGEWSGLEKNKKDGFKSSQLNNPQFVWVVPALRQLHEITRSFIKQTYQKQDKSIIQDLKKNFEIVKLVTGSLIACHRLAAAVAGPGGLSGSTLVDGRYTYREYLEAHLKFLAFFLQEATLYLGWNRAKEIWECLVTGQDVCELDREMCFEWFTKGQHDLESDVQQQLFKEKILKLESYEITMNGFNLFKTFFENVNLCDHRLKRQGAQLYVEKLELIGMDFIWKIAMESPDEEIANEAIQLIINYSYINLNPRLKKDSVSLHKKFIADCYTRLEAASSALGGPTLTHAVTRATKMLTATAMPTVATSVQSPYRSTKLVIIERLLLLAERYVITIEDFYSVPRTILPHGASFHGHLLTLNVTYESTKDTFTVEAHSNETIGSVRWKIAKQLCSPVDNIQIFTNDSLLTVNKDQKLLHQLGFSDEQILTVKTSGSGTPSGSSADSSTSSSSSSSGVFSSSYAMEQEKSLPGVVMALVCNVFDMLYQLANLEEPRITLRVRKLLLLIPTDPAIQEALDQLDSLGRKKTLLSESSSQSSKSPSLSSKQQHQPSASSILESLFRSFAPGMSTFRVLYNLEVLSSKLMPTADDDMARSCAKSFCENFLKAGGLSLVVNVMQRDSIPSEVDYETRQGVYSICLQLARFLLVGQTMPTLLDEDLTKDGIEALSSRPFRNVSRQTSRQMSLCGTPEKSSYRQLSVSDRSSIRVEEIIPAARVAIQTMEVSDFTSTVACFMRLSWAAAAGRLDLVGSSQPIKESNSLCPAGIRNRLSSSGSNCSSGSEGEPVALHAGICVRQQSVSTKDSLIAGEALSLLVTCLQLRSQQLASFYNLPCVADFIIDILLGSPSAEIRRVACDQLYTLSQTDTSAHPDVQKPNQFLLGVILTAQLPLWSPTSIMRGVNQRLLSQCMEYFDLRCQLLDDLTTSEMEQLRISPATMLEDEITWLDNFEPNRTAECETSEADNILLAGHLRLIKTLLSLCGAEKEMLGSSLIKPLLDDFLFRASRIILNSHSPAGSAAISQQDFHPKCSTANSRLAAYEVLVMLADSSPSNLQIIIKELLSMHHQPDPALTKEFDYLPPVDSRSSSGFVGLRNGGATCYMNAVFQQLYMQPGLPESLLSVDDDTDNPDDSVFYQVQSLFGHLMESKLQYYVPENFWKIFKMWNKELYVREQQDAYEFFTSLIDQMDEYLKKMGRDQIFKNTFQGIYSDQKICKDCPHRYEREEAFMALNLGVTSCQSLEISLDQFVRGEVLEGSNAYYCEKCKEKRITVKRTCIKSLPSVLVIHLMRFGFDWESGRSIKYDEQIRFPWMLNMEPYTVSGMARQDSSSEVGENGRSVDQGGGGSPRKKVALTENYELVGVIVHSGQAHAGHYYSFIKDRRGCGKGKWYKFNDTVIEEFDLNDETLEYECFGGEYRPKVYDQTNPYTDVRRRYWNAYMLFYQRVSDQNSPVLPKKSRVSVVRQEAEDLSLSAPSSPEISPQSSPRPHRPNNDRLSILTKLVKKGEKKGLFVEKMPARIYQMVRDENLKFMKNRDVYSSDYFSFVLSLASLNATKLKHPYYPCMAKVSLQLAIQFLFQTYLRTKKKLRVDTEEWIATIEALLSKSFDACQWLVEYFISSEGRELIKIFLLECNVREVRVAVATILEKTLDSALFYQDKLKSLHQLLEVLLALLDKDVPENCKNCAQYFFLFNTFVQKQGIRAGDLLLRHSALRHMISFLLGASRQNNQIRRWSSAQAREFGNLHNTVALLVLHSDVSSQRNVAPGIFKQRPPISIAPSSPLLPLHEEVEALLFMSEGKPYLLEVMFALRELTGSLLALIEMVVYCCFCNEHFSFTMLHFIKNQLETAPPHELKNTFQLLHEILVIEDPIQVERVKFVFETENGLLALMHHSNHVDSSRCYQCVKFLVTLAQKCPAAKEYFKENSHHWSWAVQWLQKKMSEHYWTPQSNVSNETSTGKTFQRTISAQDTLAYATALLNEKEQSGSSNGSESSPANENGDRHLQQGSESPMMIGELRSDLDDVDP
Summary of the method: as §1

USP25 = biological target: T3, USP25 (UniProt Q9UHP3)
T3 sequence (whole entry): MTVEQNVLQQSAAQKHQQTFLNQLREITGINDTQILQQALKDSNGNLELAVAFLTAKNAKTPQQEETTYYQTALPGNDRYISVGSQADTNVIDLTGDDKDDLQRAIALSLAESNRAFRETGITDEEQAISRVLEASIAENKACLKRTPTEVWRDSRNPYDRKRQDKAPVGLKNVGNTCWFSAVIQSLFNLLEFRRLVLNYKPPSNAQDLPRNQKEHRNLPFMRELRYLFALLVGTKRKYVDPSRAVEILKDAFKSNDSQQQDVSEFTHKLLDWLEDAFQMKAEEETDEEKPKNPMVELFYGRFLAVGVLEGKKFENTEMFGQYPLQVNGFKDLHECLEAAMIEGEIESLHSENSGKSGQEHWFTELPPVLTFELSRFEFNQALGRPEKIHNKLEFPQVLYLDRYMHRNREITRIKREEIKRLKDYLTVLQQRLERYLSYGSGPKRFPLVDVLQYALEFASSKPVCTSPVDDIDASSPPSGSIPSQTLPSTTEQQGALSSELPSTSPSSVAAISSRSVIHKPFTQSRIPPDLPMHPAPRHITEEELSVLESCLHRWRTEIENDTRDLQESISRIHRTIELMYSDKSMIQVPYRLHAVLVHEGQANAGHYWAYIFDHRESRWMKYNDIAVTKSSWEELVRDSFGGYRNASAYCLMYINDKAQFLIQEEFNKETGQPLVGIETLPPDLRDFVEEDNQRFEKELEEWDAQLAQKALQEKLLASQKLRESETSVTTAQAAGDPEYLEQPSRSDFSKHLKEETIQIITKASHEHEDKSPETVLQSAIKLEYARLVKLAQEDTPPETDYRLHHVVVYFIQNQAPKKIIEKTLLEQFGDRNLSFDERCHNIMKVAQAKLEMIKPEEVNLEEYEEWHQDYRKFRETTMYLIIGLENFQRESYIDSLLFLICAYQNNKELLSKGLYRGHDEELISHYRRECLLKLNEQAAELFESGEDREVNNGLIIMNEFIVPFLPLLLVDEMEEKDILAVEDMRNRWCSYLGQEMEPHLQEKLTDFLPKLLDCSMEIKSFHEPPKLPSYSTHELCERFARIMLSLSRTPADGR
Summary of the method: as §1

USP28 = biological target: T4, USP28 (UniProt Q96RU2)
T4 sequence (whole entry): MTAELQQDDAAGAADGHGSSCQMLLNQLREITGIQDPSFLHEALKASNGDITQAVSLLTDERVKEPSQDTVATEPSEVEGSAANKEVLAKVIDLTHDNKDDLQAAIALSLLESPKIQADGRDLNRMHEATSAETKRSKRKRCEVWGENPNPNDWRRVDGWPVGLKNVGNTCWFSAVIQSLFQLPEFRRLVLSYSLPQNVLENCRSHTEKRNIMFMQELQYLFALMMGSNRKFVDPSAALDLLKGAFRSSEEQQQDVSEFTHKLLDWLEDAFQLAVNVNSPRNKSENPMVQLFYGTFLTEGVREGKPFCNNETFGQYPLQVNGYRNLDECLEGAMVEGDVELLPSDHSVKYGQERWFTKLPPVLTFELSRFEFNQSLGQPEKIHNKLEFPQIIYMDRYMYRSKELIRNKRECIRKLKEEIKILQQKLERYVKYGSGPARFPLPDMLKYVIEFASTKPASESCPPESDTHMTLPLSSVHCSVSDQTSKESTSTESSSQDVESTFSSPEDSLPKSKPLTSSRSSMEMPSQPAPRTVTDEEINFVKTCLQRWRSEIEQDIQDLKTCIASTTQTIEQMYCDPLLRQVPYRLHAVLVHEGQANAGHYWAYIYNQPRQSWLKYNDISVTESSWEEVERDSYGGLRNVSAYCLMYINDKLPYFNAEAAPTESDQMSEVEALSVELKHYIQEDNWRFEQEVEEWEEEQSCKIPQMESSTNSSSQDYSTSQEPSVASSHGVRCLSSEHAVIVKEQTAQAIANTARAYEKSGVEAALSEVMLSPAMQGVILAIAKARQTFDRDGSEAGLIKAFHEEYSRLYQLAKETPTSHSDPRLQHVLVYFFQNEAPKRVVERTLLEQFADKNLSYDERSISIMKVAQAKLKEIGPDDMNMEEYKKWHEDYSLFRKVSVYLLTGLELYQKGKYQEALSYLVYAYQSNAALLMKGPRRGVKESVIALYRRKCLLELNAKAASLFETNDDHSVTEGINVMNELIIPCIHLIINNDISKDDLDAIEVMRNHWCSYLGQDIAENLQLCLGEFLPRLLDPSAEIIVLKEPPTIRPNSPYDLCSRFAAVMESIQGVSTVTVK
Summary of the method: as §1

Measured: log2 ratio of Biotin-Ahx-Ub-VS probe labelling

O=C(CCl)Nc1ccc(F)cc1F
inactive: USP19 -0.101 | USP22 -0.241 | USP24 -0.312 | USP25 -0.265 | USP28 -0.838
